In assay [1] the target is T1, 3-phosphoinositide-dependent protein kinase 1 (Homo sapiens) (UniProt O15530).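 Note: values are mean inhibition of PDK1.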
T1 sequence (whole entry): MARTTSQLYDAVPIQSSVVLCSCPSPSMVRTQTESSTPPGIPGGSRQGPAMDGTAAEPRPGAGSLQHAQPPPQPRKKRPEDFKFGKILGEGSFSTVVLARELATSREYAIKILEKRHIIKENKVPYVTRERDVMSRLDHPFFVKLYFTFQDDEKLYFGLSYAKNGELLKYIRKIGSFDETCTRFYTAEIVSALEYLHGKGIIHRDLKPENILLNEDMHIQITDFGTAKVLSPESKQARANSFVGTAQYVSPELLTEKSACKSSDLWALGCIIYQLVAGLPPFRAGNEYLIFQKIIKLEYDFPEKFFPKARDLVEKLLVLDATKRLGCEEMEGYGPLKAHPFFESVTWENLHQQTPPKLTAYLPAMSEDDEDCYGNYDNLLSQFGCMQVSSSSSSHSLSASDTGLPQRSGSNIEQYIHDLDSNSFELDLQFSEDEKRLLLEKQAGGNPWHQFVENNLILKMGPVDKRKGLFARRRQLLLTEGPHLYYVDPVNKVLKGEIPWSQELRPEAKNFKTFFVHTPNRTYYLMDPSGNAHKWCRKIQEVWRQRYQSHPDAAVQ
The settings on record: at 0.1 µM.

In assay [2] the target is cAMP-dependent protein kinase catalytic subunit alpha (Homo sapiens) (UniProt P17612). The settings on record: at 0.1 µM.
The target is the same in assay [3]. The settings on record: at 1 µM.
Assay [4] has as its target Protein kinase C alpha type (Homo sapiens) (UniProt P17252). The settings on record: at 0.1 µM.
Assay [5] has the same target. The settings on record: at 1 µM.
Assay [6] addresses Protein kinase C beta type (Homo sapiens) (UniProt P05771). To be noted: at 0.1 µM.
For assay [7] the target is unchanged. The settings on record: at 1 µM.
For assay [8], the target named is Protein kinase C eta type (Homo sapiens) (UniProt P24723). To be noted: at 0.1 µM.
Chain of Protein kinase C eta type (Homo sapiens) (P24723 whole entry): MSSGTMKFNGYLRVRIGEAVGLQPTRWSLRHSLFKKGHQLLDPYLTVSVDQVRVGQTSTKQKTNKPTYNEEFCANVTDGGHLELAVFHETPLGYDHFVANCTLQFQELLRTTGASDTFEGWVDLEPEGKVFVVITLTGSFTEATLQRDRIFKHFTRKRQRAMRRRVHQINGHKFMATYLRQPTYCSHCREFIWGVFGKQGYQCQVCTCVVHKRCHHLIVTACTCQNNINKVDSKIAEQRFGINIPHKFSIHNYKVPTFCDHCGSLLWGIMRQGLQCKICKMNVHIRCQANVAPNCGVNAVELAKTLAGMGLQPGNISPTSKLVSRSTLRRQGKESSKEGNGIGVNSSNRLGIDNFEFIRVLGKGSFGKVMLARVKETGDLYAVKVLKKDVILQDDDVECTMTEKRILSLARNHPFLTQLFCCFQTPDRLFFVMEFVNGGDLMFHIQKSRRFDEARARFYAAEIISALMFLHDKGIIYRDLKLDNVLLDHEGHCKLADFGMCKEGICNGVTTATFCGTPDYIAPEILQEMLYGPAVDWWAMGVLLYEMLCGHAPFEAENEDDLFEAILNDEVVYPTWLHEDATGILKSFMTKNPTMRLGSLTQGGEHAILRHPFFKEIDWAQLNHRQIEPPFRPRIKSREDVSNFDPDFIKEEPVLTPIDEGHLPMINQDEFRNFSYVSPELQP
For assay [9] the target is unchanged. To be noted: at 1 µM.
In assay [10] the target is Protein kinase C gamma type (Homo sapiens) (UniProt P05129). The settings on record: at 0.1 µM.
Assay [11] has the same target. To be noted: at 1 µM.
Assay [12] deals with T2, Protein kinase C iota type (Homo sapiens) (UniProt P41743).
T2 sequence (whole entry): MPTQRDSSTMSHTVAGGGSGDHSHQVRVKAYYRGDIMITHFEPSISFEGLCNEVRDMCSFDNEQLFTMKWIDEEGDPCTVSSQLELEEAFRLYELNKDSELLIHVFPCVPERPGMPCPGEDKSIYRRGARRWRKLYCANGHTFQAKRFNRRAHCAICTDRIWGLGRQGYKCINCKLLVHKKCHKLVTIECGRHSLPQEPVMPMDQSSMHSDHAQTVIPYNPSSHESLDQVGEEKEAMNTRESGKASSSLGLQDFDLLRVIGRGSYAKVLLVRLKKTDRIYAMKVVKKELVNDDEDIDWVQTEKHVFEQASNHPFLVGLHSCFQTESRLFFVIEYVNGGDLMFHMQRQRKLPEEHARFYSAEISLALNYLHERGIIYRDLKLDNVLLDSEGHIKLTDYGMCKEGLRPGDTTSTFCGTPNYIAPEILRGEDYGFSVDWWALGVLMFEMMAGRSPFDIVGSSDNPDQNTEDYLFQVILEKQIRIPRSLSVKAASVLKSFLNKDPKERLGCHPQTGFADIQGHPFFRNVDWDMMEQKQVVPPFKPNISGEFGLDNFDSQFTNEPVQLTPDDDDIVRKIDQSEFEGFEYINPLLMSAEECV
To be noted: at 0.1 µM.

Assay [13] has as its target T2, Protein kinase C iota type (Homo sapiens). The settings on record: at 1 µM.
The target in assay [14] is Protein kinase C theta type (Homo sapiens) (UniProt Q04759). To be noted: at 0.1 µM.
Chain of Protein kinase C theta type (Homo sapiens) (Q04759 whole entry, looked up): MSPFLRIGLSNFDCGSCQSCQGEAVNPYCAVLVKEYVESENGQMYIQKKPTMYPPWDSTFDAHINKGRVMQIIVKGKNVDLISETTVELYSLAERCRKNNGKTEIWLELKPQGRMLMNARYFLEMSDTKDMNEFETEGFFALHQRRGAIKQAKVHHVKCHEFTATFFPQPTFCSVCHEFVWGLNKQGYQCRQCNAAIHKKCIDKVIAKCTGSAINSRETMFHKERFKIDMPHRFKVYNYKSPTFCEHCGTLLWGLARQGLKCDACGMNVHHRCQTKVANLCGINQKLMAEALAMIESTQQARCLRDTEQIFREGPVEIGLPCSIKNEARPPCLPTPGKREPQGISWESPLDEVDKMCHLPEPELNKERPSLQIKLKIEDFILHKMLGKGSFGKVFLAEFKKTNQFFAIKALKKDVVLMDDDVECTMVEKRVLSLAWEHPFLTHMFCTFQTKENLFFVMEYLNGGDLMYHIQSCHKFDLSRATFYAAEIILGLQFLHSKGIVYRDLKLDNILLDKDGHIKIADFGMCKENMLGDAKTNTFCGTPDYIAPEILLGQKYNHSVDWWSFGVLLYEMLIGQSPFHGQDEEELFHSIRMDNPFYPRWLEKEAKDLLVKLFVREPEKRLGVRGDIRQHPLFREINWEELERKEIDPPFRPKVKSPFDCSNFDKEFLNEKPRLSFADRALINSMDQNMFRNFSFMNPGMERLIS
Assay [15] shares this target. The settings on record: at 1 µM.
Assay [16] deals with Protein kinase C beta type (Homo sapiens) (UniProt P05771). To be noted: at 0.1 µM. The source holds these as a separate data set.
Chain of Protein kinase C beta type (Homo sapiens) (P05771 2-671 limits assumed): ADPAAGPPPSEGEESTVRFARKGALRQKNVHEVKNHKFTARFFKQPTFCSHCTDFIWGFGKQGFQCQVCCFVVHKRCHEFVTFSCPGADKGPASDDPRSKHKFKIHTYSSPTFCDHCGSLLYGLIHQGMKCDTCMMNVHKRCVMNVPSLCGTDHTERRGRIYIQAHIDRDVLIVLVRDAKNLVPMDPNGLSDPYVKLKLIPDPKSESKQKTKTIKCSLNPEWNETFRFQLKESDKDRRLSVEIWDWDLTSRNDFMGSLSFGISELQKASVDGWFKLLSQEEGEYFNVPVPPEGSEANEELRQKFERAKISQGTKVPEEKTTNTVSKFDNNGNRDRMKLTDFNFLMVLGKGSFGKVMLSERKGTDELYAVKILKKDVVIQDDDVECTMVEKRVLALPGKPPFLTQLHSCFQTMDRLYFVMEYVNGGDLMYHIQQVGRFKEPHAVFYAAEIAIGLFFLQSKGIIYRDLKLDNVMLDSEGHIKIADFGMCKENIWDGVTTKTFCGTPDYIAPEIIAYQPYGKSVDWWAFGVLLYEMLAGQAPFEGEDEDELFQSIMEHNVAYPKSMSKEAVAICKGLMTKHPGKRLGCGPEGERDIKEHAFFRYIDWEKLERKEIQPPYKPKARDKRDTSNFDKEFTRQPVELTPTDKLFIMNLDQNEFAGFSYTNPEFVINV
Assay [17] has the same target. To be noted: at 1 µM. The source holds these as a separate data set.
For assay [18], the target named is T3, Serine/threonine-protein kinase D1 (Homo sapiens) (UniProt Q15139).
T3 sequence (whole entry): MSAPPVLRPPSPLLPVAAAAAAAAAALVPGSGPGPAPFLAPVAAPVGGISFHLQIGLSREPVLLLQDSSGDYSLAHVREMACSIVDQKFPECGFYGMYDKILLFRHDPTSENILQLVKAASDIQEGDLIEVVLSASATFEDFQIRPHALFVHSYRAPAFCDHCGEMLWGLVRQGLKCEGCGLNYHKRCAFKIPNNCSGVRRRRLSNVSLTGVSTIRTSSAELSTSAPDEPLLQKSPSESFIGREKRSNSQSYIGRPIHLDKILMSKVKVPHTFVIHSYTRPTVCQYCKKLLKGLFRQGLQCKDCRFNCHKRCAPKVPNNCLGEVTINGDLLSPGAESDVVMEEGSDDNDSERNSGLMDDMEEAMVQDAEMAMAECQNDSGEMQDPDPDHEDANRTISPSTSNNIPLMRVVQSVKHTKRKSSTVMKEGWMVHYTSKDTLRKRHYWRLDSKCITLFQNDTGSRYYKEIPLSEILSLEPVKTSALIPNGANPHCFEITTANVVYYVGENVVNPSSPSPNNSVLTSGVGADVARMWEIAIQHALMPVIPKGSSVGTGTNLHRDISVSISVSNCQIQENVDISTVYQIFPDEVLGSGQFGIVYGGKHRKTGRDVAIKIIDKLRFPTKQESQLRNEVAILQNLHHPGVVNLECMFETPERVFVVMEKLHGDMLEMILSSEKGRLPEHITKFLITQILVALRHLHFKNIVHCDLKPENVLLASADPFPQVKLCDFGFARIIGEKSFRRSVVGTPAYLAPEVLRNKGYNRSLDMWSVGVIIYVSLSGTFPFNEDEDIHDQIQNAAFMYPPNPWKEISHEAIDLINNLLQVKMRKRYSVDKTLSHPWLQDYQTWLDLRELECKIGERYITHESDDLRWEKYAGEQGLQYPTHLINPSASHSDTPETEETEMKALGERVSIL
The settings on record: at 0.1 µM.

Assay [19] addresses T3, Serine/threonine-protein kinase D1 (Homo sapiens). The settings on record: at 1 µM.
Assay [20] addresses T4, Serine/threonine-protein kinase D2 (Homo sapiens) (UniProt Q9BZL6).
T4 sequence (whole entry): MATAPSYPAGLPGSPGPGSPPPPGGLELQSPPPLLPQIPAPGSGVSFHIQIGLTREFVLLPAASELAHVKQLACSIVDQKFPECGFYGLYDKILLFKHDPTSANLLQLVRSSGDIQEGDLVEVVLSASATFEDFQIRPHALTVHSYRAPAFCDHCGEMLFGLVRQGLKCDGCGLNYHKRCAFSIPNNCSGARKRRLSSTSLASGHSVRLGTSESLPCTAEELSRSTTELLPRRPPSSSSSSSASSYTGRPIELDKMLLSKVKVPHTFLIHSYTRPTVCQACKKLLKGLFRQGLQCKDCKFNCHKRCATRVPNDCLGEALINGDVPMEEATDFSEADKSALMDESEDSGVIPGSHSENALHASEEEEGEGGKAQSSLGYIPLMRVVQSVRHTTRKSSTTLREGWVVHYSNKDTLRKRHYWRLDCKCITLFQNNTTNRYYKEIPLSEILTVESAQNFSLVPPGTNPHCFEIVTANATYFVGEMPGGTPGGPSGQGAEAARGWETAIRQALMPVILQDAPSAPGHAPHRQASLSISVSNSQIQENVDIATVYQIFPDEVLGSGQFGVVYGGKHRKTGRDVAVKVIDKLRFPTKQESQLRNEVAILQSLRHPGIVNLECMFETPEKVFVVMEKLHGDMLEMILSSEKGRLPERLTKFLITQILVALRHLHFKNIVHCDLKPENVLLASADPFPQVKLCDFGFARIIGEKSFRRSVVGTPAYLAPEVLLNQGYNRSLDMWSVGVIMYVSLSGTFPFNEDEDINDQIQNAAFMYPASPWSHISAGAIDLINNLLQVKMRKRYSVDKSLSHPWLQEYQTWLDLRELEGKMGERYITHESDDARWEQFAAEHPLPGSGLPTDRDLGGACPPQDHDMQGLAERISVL
The settings on record: at 0.1 µM.

The inhibition is the relative decrease from the control value, in per cent. Turning to `CC1=C(C(=O)Nc2ccc3[nH]ncc3c2)C(c2ccc(Cl)c(Cl)c2)CC(=O)N1` (stereo not given), the inhibition in assay [1] is 3.64%; in assay [2], 7.32%; in assay [3], 43.1%; in assay [4] it was 0.41%; in [5], 1.24%; in [6], -1.01%. In addition, the inhibition in assay [7] was -0.1%; in assay [8], 0.22%; in [9], 14.1%; in assay [10], 1.51%; in assay [11], -2.08%; in [12] it was 0.23%. Moreover, the inhibition in assay [13] is -0.03%; in assay [14], 0.6%; in assay [15], 5.07%; in assay [16], 0.17%; in [17], 0.61%; in assay [18] it was 0.89%. Moreover, the values for the inhibition in assay [19] and in assay [20] were 4.46% and 1.41%, respectively.
As for `COc1cc2ncn(-c3cc(OCc4ccccc4Cl)c(C(N)=O)s3)c2cc1OC`, the inhibition is 7.8% in [1]; -0.08% in assay [2]; -0.94% in [3]; 0% in assay [4]; 1.42% in [5]; 0.65% in assay [6]. Further, the inhibition is 0.68% in assay [7]; 1.47% in assay [8]; 2.19% in [9]; -0.07% in assay [10]; 2.36% in assay [11]; 1.15% in assay [12]. Moreover, the inhibition in assay [13] is 0.82%; in assay [14], -0.26%; in assay [15], 0.66%; in [16], 0.93%; in [17], 0.76%; in [18], 0.01%. The inhibition in assay [19] is 0.57%; in assay [20], -0.54%.
For `NC(=O)c1cccc(Nc2nccc(Nc3cccc4[nH]ncc34)n2)c1`, the inhibition in [1] is -1.42%; in assay [2], 7.26%; in assay [3], 10.7%; in [4], -0.39%; in assay [5], 14.6%; in [6] it was 0.67%. Further, the inhibition is 2.07% in assay [7]; -3% in [8]; 5.2% in [9]; 0.25% in assay [10]; 9.98% in assay [11]; -0.89% in assay [12]. For the same compound, the inhibition in [13] is -1.43%; in assay [14], 0.02%; in assay [15], 6.28%; in [16], -1.01%; in [17], 7.52%; in [18], -1.68%. For the same compound, the inhibition in assay [19] was 6.22%; in assay [20] it was -1.94%.
Turning to `CCn1c(-c2nonc2N)nc2c(N3CCCC3)nccc21`, the inhibition was -1.76% in assay [1]; -0.34% in [2]; 1.34% in assay [3]; -0.23% in assay [4]; 0.84% in [5]; 0.38% in assay [6]. In addition, the inhibition in [7] is 13.4%; in [8] it was 1.82%; in [9], 11.2%; in [10] it was -1.48%; in assay [11], 2.66%; in assay [12], 0.51%. In addition, the inhibition in assay [13] was -0.25%; in assay [14] it was -0.32%; in [15], 0.44%; in [16] it was -1.87%; in [17], 2.46%; in assay [18], -0.28%. In addition, the inhibition in assay [19] was -0.14%; in assay [20] it was -1.19%.

Values taken from ChEMBL document CHEMBL1961873, “Compounds: GSK PKIS; Assays: Nanosyn kinase panel” (2012).
